Hits are enriched below; roughly 1.6% of the tested compounds scored in any of these assays.
Glioma ERSR ind – ER stress response induction in glioma. U87-MG GRP78 promoter luciferase reporter, 16 h. actives 0.02% (n = 420,000). AID 602332. Potency, µM, inactives show top-dose activation, hits mostly activators; active means well fitted activation curve with a large enough effect; inconclusive means small, poorly fitted or top-dose-only effect; inactive means no such curve, though single readings can be large or run the other way; further: potency means the concentration at half of the fitted maximal effect; series mostly up to about 76 µM; % of control where 0% means no effect; nearly all actives have a fitted effect of over 35% in size
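ERSR induction read as luciferase luminescence (Bright-Glo, 10 min at room temperature) in stably transfected human U87-MG glioma cells exposed to compounds for 16 h, using GRP78 as sensor.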
pAkt inh – Akt phosphorylation inhibition; Neuro2A IGF-stimulated pAkt S473 HTRF, 20 min; hits give low values; activity change, % for hits at 50 µM; actives 0.32% (n = 360,000); AID 651550; in the data active means activity change below about -80%; inconclusive means mostly about -51% to -80%; further: on the % scale 0 is the no-effect control and ±100 the full control effect
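Single-point screen (50 µM final compound) in Neuro2A cells stimulated 20 min with 6 nM IGF at 37 deg C. After lysis, Ser473-phosphorylated Akt read by HTRF (ex 330 nm, em 615/665 nm) as the 665/615 ratio.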
hERG WT inh – blocks the wildtype human KCNH2 potassium channel. Q12809. U2OS, BacMam KCNH2, thallium flux FluxOr; hits give low values. activity change, % at 1.84 µM. actives 0.37% (n = 340,000);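 active means maximum activity change below -70%; inconclusive means maximum activity change between -70% and -50%; inactive means maximum activity change above -50%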; further: on the % scale 0 is the no-effect control and ±100 the full control effect
Target sequence (Q12809 whole entry, looked up): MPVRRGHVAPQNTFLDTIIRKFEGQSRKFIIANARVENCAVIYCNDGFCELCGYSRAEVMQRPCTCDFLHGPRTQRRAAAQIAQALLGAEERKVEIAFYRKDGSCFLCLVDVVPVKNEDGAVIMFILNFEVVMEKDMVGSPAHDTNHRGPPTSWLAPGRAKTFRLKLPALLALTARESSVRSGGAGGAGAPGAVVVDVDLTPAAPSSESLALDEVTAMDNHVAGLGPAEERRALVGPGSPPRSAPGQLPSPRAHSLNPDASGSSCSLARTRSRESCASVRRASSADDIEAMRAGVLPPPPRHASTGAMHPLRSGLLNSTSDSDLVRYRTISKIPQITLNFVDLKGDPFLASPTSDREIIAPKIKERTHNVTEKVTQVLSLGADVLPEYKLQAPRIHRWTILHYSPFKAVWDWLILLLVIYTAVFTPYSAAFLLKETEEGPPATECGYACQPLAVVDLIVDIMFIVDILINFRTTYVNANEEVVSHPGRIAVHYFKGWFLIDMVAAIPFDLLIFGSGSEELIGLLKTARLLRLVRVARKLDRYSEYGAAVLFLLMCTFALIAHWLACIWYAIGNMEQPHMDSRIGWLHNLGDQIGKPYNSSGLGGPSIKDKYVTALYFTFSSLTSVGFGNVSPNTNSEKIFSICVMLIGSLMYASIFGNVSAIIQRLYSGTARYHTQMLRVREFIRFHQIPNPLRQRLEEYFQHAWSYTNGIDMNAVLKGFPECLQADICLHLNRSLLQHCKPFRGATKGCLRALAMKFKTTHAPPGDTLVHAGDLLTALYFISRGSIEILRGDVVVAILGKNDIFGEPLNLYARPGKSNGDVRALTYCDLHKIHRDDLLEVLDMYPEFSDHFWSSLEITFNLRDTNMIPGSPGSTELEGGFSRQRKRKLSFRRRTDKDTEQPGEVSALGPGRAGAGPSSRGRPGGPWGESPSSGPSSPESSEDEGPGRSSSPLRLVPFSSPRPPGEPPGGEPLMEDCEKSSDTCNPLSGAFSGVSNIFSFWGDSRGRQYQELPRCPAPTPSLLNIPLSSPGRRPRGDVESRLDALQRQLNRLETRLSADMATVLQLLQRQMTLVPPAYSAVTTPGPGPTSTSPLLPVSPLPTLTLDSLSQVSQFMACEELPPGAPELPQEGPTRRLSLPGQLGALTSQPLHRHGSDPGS
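U2OS cells were transduced with wild-type KCNH2 virus (2.03 x 10^8 / mL) for 4 h at room temperature, then cultured overnight at 37 C. Thallium flux was read with FluxOr dye. Rate constants were normalized to DMSO controls.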
gsp ag – agonists of gsp mutant (McCune-Albright syndrome). gsp mutant cells, cAMP HTRF, 30 min. actives 0.13% (n = 340,000). Potency, µM (highest dose often 76.9 µM), for the others: top-dose activation (cAMP increase), usual class: activators. AID 624287; active means well fitted activation curve with a large enough effect; inconclusive means small, poorly fitted or top-dose-only effect, or another doubt; inactive means no such curve, though single readings can be large or run the other way; cell line not stated here;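 further: phosphodiesterase inhibitor Ro 20-1724 added with compounds to block cAMP breakdown; potency means the concentration at half of the fitted maximal effect; nearly all actives have a fitted effect of over 60% in size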
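Cells stably selected in G418 were plated at 2000/well, grown 16-24 hr, then given compounds in DMSO with the PDE inhibitor […] (300 uM solution added) for 30 min at 37C; cAMP was read by HTRF.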
KCNH2 3.1 block – KCNH2 3.1 (human) potassium channel inhibition; U2OS KCNH2 3.1, thallium flux FluxOr; hits give low values; activity change, % (tested at about 1.8 µM); actives 0.95% (n = 340,000);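 active means maximum activity change below -70%; inconclusive means maximum activity change from -70% to -50%; inactive means maximum activity change above -50%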;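 further: thallium influx rate constant from kinetic fluorescence after stimulation buffer; on the % scale 0 is the no-effect control and ±100 the full control effect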
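Measured as rate of thallium-driven FluxOr signal in transduced U2OS cells carrying the 3.1 channel, read kinetically for 2 min upon stimulation; values are rate constants scaled to DMSO control wells.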
gsp antagonist – antagonists of gsp mutant (McCune-Albright syndrome); gsp-mutant cells, cAMP HTRF, 30 min; Potency, µM (titrated, usually from 76.9 µM), for inactives: at the highest dose activity change, negative = inhibition, most hits filed as inhibitors; actives 0.4% (n = 340,000); AID 624288; calls by dose curve; cell line not stated here;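 further: intracellular cAMP measured with PDE inhibitor Ro 20-1724 present during compound exposure; potency means the concentration at half of the fitted maximal effect; on the % scale 0 is the no-effect control and ±100 the full control effect; nearly all actives have a fitted effect of over 65% in size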
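Cells in G418 medium, seeded 16-24 h, 37C; buffer exchange to DPBS + 1 mM CaCl2, 0.5 mM MgCl2, 0.05% BSA; cpds in DMSO + […] (300 uM stock), 30 min 37C; HTRF cAMP detection.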
* = called active by the depositor; i = inactive; ? = inconclusive; / = no result given; [ ] = dose if it differs, or a comment.

SMILES	Glioma ERSR ind	pAkt inh	hERG WT inh	gsp ag	KCNH2 3.1 block	gsp antagonist
O=C(COc1ccc(Br)cc1)N1CCOCC1	0.9%	i	-17.8	3.9%	-25.7	-5.3%
Cc1ccc(Cn2c(SCC(=O)Nc3cc(C)on3)nc3ccccc3c2=O)cc1	3.4%	?	-2.4	14.4%	-96.7*	13.5%
O=C(Nc1ccc(S(=O)(=O)N2CCCCC2)cc1)c1ccncc1	-4.1%	i	8.9	18.9%	9.6	-5.2%
CCOC1(/N=C(\C)NS(=O)(=O)c2ccc(Cl)cc2)C(C)=CC(=O)C=C1C	-1.0%	i	17.1	10.6%[15.4 µM]	-98.6*	-44.2%
CCc1ccc(CNc2ccc3c(c2)ncn3C(C)(C)C)cc1	5.2%	i	/	5.4%[15.4 µM]	/	-10.8%
CC(C(=O)Nc1ccc(S(=O)(=O)N2CCCC2)cc1)N1CCc2ccccc2C1 (stereo not given)	-1.1%	i	-7.4	0.5%	-186.9*	-12.2%
CCOC(=O)c1ccc(NC(=O)CCc2nc(-c3cccc(C)c3)no2)cc1	-3.6%	i	0.9	-10.8%	-17.4	35.5µM*
N#CCSc1nnc2sc3ccccc3n12	0.9%	i	-5.6	?	-7.8	4.6%
Cc1c(CCC(=O)O)c(=O)oc2c(C)c3occ(-c4ccc(Cl)cc4)c3cc12	3.2%	i	-12.3	10.9%[15.4 µM]	2.2	31.6µM*
CC(C)(C)n1ncc2c(=O)n(Cc3cccc(C(F)(F)F)c3)cnc21	-2.4%	/	/	/	/	/
O=C(COc1ccccc1)N1CCN(S(=O)(=O)Cc2ccccc2)CC1	-0.6%	i	-268.6*	-4.0%	-8.7	4.4%
CCSc1nnc(C(C)NC(=O)c2ccc(OC)cc2)n1C (stereo not given)	-2.2%	/	/	/	/	/
OC1CCN(CC(O)C(F)(F)F)CC1 (stereo not given)	1.8%	i	2.2	21.3%	-101.9*	-8.4%
CC(NC(=O)C1CCOCC1)c1nnc2n1CCN(Cc1ccc(F)cc1)CC2 (stereo not given)	2.7%	/	/	/	/	/
CCOc1ccc(/C=C/c2cc[n+](C)c3ccccc23)cc1OCC	-4.3%	/	/	/	/	/
COC(=O)c1ccc(CNC(=O)c2ccc(OCC(=O)N3CCOCC3)c(OC)c2)cc1	-2.9%	i	-152.5*	-33.5%[15.4 µM]	-193.2*	6.2%
COc1ccc(CN2CCOc3ccc(CN4CCC(Oc5cccnc5)CC4)cc3C2)cc1	-2.7%	/	/	/	/	/
Cc1c(CCC(=O)NCCCn2ccnc2)c(=O)oc2c(C)c3oc4c(c3cc12)CCCC4	-7.7%	i	-150.1*	/	-159.1*	-12.8%
COc1cccc(C2C(C(=O)Nc3nc4ccccc4s3)=C(C)NC3=C2C(=O)CC(C)(C)C3)c1OC (stereo not given)	-0.8%	i	0.9	7.8%	-4.8	-15.4%
OCCN1CCN(c2nc(-c3ccccc3)c3cc(Cl)ccc3n2)CC1	-11.1%	i	-38.6	13.4%	-99.1*	-1.6%
O=C1CCCc2[nH]c(=O)c(C(=O)NCc3ccccc3)cc21	-2.7%	/	/	/	/	/
CSc1ccc(N2CCN(CCCNC(=O)Nc3ccccc3F)CC2)cc1	0.8%	i	38.0	14.8%	-77.5*	0.8%
C=C1C=C(C)n2ncc(C(=O)NCCCCCC)c2N1	5.1%	/	/	/	/	/
CCC[C@H](NC(C)=O)C(=O)N[C@H]1CC(=O)ONCCCC[C@@H](C(N)=O)NC(=O)[C@H](Cc2c[nH]c3ccccc23)NC(=O)[C@H](CCCN=C(N)N)NC(=O)[C@@H](Cc2ccc3ccccc3c2)NC(=O)[C@H](Cc2cnc[nH]2)NC1=O	-4.6%	/	/	/	/	/
CCc1ccc(N2CCN(CCNC(=O)Nc3ccc(OC)cc3)CC2)cc1	-1.6%	i	-25.9	-5.4%	-94.3*	4.9%
SMILES	Glioma ERSR ind	pAkt inh	hERG WT inh	gsp ag	KCNH2 3.1 block	gsp antagonist
CC(=O)Nc1ccc(Br)c2ccccc12	-4.5%	i	-1.6	28.2µM*	/	11.7%
CC(=O)Nc1ccc(OCC(O)Cn2ccnc2)cc1 (stereo not given)	-3.5%	i	7.1	-15.7%	9.1	7.2%
CC1(C)Cc2c(sc3c2c(N)nc(=S)n3Cc2ccc(Br)cc2)CO1	-11.8%	i	?	-1.5%[15.4 µM]	-103.8*	8.5%
COc1ccc(/C=C/C(=O)NCCCN2CCCC2)cc1	-3.3%	i	19.9	5.7%	-4.2	11.4%
COc1ccc(CCNC(=O)/C=C/c2ccc(C)cc2)cc1OC	0.6%	i	-1.1	-12.4%	-88.8*	-4.4%
CC(=O)c1c(C)oc2ccc(NS(=O)(=O)c3ccc(F)cc3C)cc12	-2.9%	i	-4.0	12.0%[15.4 µM]	0.0	25.1µM*
Cc1csc(C(C#N)C(=O)c2cc3ccccc3o2)n1 (stereo not given)	2.1%	i	-5.3	10.4%	7.7	25.1µM*
Cc1c(C(=O)NCC(C)(C)N2CCOCC2)cnn1-c1nccc(-c2cccs2)n1	-0.8%	/	/	/	/	/
CC1(C)CC(=O)c2cc(C(=O)NCCc3ccccc3)c(=O)[nH]c2C1	0.4%	/	/	/	/	/
O=C(NCCCn1ccnc1)/C(=C/c1ccc(Cl)cc1)NC(=O)c1ccccc1	0.8%	i	-128.9*	18.2%[15.4 µM]	-104.8*	-30.3%
O=C(C[n+]1ccccc1Br)c1ccc(-c2ccccc2)cc1	6.5%	/	/	/	/	/
COc1cc2c(NC3CCN(C(C)C)CC3)nc(N3CCCN(C)CC3)nc2cc1OCCOCCN1CCCC1	-6.3%	/	/	/	/	/
O=C(CSc1nnc(-c2ccccn2)n1Cc1ccco1)c1ccccc1	-2.9%	i	10.2	23.8%	-30.4	-2.6%
CCOC(=O)N1CCN(C(=O)c2cnc(Nc3ccccc3OC)c3ccccc23)CC1	-3.7%	i	1.7	-3.0%	-193.2*	-11.5%
CC(=O)c1ccc(-c2ccc3c4c(ccc3c2)OC(CNC(=O)C(C)N2CCOCC2)C4)s1 (stereo not given)	-4.0%	/	/	/	/	/
Cc1ccccc1OCc1nnc(SCC(=O)Nc2ccc3nc(SCC(=O)NC(C)(C)C)sc3c2)n1C	-1.5%	i	2.8	?	-15.1	31.6µM*
COc1cccc(CN2C(=O)NC(C)(C3CCN(Cc4cc(F)cc(F)c4)CC3)C2=O)c1OC (stereo not given)	-4.4%	/	/	/	/	/
CCC(C)(C(=O)NC1CCCCC1)N(C(=O)CNC(C)=O)c1c(C)n(C)n(-c2ccccc2)c1=O (stereo not given)	0.9%	-131.4%*	-2.9	?	-8.6	-1.0%
Oc1cccc(C(=S)N2CCCCC2)c1	0.6%	i	-4.5	10.2%[15.4 µM]	-145.8*	9.9%
O=[N+]([O-])c1ccc(/C=N/Nc2ccc3ccccc3c2)o1	2.9%	i	-16.3	?	14.2	-14.6%
COc1ccc(C(CCNCc2ccc(F)cc2)c2ccc(F)cc2)cc1 (stereo not given)	-8.3%	i	?	-1.0%	-6.5	5.0%
